The record followed here is PubChem BioAssay AID431 (Sanford-Burnham Center for Chemical Genomics, 2006).

SMILES strings stand for the structures. About 1,100 (1.7%) of roughly 63,000 compounds were called active. The list comes from a sample in which actives are over-represented; it also holds similar structures and randomly drawn compounds. Results with a measured potency or affinity are listed apart. Unmarked numbers belong to inactive results.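 The calls were made as follows: active = compounds whose percent cytotoxicity in the single-dose primary screen, scaled between solvent and toxic-drug controls, exceeds 50; inactive = the rest.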

A short description of this test: cytotoxicity in KRAS-transformed pancreatic duct cells, primary screen, cell-based, fluorescence, HTS (AID 431).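 Also: 0% = DMSO solvent wells and 100% = doxorubicin-treated wells.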 As to conditions: HPDE-C7K KRASV12 cells, Alamar Blue viability, 48 h; at 10 µM; active compounds read high. For orientation: Resazurin is reduced to fluorescent resorufin, in cell work by metabolically active cells.
With `N#CC(C(=O)NC1CCCCC1)c1nc2ccccc2nc1N1CCOCC1` (centres undefined), the cytotoxicity is 13.7%.

Regarding `O=C1c2ccccc2C(O)N1Cc1ccco1` (centres undefined), the cytotoxicity was -9%.

`COC(=O)c1ccccc1S(=O)(=O)N(Cc1ccco1)Cc1cc2cc(OC)ccc2[nH]c1=O`: the cytotoxicity is -1.7%.

Turning to `Cc1cccc(NC(=O)CSc2nnc(-c3ccccc3)n2N)c1`, the cytotoxicity was 1%.

For the compound `CCC(C)(C(=O)NC1CCCCC1)N(CC1CCCO1)C(=O)c1ccccn1` (centres undefined), the cytotoxicity is -5.6%.

As to `COc1ccc(N(CC(=O)N2CCc3ccccc32)S(=O)(=O)c2c(C)noc2C)cc1`, the cytotoxicity was 2%.

`CCc1ccccc1S(=O)(=O)Cc1ccc(C(=O)NCC2CCCO2)o1` (centres undefined): the cytotoxicity is -0.8%.

As to `CCOC(=O)C1CCN(c2nc3ccccc3nc2C(C#N)C(=O)OC(C)C)CC1` (centres undefined), the cytotoxicity is 62.8% (active).

As for `CCC(=O)Nc1nnc(SCC(=O)Nc2ccc(F)cc2)s1`, the cytotoxicity was -4.3%.

Consider `N#Cc1cccc(C(c2nnnn2CCc2ccccc2)N2CCN(C3CCCCC3)CC2)c1` (centres undefined), for which the cytotoxicity is 7.9%.

Turning to `O=C(O)CCc1cc(I)c(Oc2ccc(O)c(I)c2)c(I)c1`, the cytotoxicity was 81.2% (active).

As for `Cc1cccc(S(=O)(=O)c2c(N)n(/N=C/c3cccnc3)c3nc4ccccc4nc23)c1`, the cytotoxicity was 23.4%.

As to `O=C(Cc1cccs1)Nc1nc(-c2ccccc2)cs1`, the cytotoxicity is -14.2%.

Turning to `N#Cc1cc2c(nc1SCC(=O)Nc1sc3c(c1C#N)CCC3)CCCCC2`, the cytotoxicity was 23%.

Turning to `COc1cc(NC(=O)c2ccco2)c(OC)cc1NC(=O)c1cc(OC)c(OC)c(OC)c1`, the cytotoxicity was 50.8% (active).

With `Cc1ccc(C2C3=C(CC(C)(C)CC3=O)NC3=C2C(=O)CC(C)(C)C3)o1`, the cytotoxicity is -0.9%.

`O=C(Cc1ccc(-c2ccccc2)cc1)N1CCOCC1`: the cytotoxicity was -4.1%.

Regarding `CCn1c(Cc2ccccc2)nnc1SCC(=O)Nc1nc2ccccc2s1`, the cytotoxicity was 8.8%.

In the case of `Cn1nc(-c2ccc(Cl)cc2)c2cc(C(=O)N3CCOCC3)sc21`, the cytotoxicity is 8.6%.

On to `Cc1ccc(-c2nnc3ccc(SCC(=O)N4CCCCC4)nn23)cc1`, for which the cytotoxicity is -7%.

Consider `CCOC(=O)c1[nH]c(C)c(C(=O)Nc2ccccc2F)c1C`, for which the cytotoxicity was 37.9%.

For the compound `C=CCn1c(SCC(=O)Nc2cc3oc4ccccc4c3cc2OC)nnc1-c1cnccn1`, the cytotoxicity is 50.9% (active).

For `CCOc1ccccc1N(CC(=O)NC1CCCC1)C(=O)CCCC(=O)Nc1ccccn1`, the cytotoxicity is -29.3%.

In the case of `COc1ccc(-n2nnnc2SCC(=O)Nc2cccc(NC(C)=O)c2)cc1OC`, the cytotoxicity was 11.1%.

Regarding `CN1CCN(c2ncnc3c2[nH]c2ccc(F)cc23)CC1`, the cytotoxicity was 5.5%.

Regarding `Cc1cc(C(=O)CSc2nnc(Nc3ccccc3)s2)c(C)n1CC1CCCO1` (centres undefined), the cytotoxicity was 1.1%.

Turning to `O=C(CC(c1ccccc1)c1cc(Cl)ccc1O)N1CCOCC1` (centres undefined), the cytotoxicity was 10.5%.

Consider `CCc1ccc(OCc2nc(-c3ccccn3)no2)c(Br)c1`, for which the cytotoxicity was 30.6%.

Consider `O=C(Nc1ccncc1)c1ccc2c(c1)OCCO2`, for which the cytotoxicity was -6.9%.

Regarding `CCCCNC(=O)C(C#N)c1nc2ccccc2nc1N1CCCC1` (centres undefined), the cytotoxicity is -16.3%.

As for `CCCCc1n[nH]c2c1C(=O)CC(C)(C)C2`, the cytotoxicity is 1.2%.

As for `COc1cccc(CNC(=O)C2CCN(Cc3cnn(-c4ccccc4)c3-n3cccc3)CC2)c1`, the cytotoxicity was 5.5%.

In the case of `Cc1noc(/C=C/NCc2cccnc2)c1S(=O)(=O)N(C)CC(=O)N1CCc2ccccc21`, the cytotoxicity was 2.4%.

As to `O=C(Nc1ccccc1)NC1(C(=O)NCCCN2CCOCC2)CCCCC1`, the cytotoxicity is 0.6%.

On to `COc1ccc(C2C3=C(Nc4ncnn42)c2ccccc2CCC3)cc1` (centres undefined), for which the cytotoxicity is -11.9%.

On to `CC1=CC(C)C2C(=O)N(CCC[N+](C)(C)C)C(=O)C2C1` (centres undefined), for which the cytotoxicity is 14.9%.

Consider `Cn1c(=O)c2c(nc(CN3CCN(C(=O)c4ccco4)CC3)n2CCc2ccccc2)n(C)c1=O`, for which the cytotoxicity was -4.3%.

`c1ccc(-c2nc(NCc3ccco3)c3ccccc3n2)nc1`: the cytotoxicity is 20%.

In the case of `O=C(Nc1ccc2oc(-c3ccccc3)nc2c1)c1ccc2c(c1)OCCO2`, the cytotoxicity is 37%.

In the case of `c1ccc(CN2CCN(c3ncnc4nc[nH]c34)CC2)cc1`, the cytotoxicity is -3.8%.

For `COc1ccc(C2=NOC(C(=O)NCc3ccc(F)cc3)C2)cc1` (centres undefined), the cytotoxicity is 43%.

In the case of `COc1ccc(OC)c(S(=O)(=O)n2nc(-c3ccccc3)cc2N)c1`, the cytotoxicity was -10.9%.

With `CCOc1ccccc1N(CC(=O)NCc1ccc(OC)cc1)S(C)(=O)=O`, the cytotoxicity was -11.2%.

For `CCC(=O)Nc1cc(-c2nn(C)c(=O)c3ccccc23)ccc1N1CCCCC1`, the cytotoxicity was 2%.

`CCCCS(=O)(=O)/C=C\C1C2C=CC(C2)C1S(=O)(=O)CCCC` (centres undefined): the cytotoxicity is -2.6%.

On to `Cc1ccccc1NC(=O)N1C2CCCC1CC(NC(=O)C(C)(C)C)C2` (centres undefined), for which the cytotoxicity is -3.9%.

Take `O=C(Cn1c(CN2CCCCC2)nc2ccccc2c1=O)NCc1ccco1`: the cytotoxicity was -21.9%.

Consider `CCNc1nc(NC(C)C)nc(N(C#N)Cc2ccccc2)n1`, for which the cytotoxicity was 3%.

As to `COc1cc(C(=O)Nc2cccc(-c3nc4cc(C)ccc4o3)c2)cc(OC)c1OC`, the cytotoxicity is 43.8%.

As for `O=S1(=O)C=C(Sc2nnc(-c3ccccc3)o2)c2ccccc21`, the cytotoxicity was 26.2%.

For `C=CCN1C(=O)c2ccccc2Sc2ccc(C(=O)N3CCN(C)CC3)cc21`, the cytotoxicity was -13.7%.

For `CCc1nc(C)ccc1OCC(=O)O`, the cytotoxicity was -10.4%.

Regarding `O=C1NC2(CCCC2)N=C1c1ccc(Cl)cc1`, the cytotoxicity was -2.2%.

In the case of `CC(C)c1nc2sc3c(NCc4ccco4)ncnc3c2c2c1COC(C)(C)C2`, the cytotoxicity is -13.3%.

In the case of `CC(C)Cn1c(N)c(C(=O)NCc2cccs2)c2nc3ccccc3nc21`, the cytotoxicity was 92.2% (active).

`CCOc1ncccc1C(=O)OCC(=O)c1ccc[nH]1`: the cytotoxicity was 2.7%.

For the compound `COc1ccc(S(=O)(=O)N(CC(=O)O)c2ccccc2)cc1`, the cytotoxicity was 8.5%.

Regarding `CCOC(=O)c1sc(NC(=O)c2ccco2)nc1-c1ccccc1`, the cytotoxicity was -7.2%.

For the compound `CCc1ccc(OCC(=O)N(C)C)c(Br)c1`, the cytotoxicity is 7%.

As for `Cc1cccc(N2CCN(c3cc(C)nc4nnnn34)CC2C)c1` (centres undefined), the cytotoxicity was -38.8%.

For the compound `NC(=O)CSc1nnc(CNc2ccc(F)cc2)n1CC1CCCO1` (centres undefined), the cytotoxicity is -7.7%.

Regarding `O=c1[nH]c(=O)n([C@H]2C[C@H](O)[C@@H](CO)O2)cc1F`, the cytotoxicity is 55.6% (active).

As for `CC(=O)Oc1c(Cl)c(N2CCOCC2)c(OC(C)=O)c2ccccc12`, the cytotoxicity is -27.5%.

As for `COc1ccc(N2CC(C(=O)NC3CC(C)(C)NC(C)(C)C3)CC2=O)cc1` (centres undefined), the cytotoxicity was -5%.

Take `O=S(=O)(c1ccccc1)c1nc(-c2ccco2)oc1NCc1cccnc1`: the cytotoxicity is 14.5%.

For `COC(=O)c1ccc(OCC(=O)c2ccc(O)cc2O)cc1`, the cytotoxicity was 0.1%.

For `O=C(Nc1ccc2nn(-c3ccccc3)nc2c1)c1ccc(Br)o1`, the cytotoxicity is 13.2%.

`C=CCOC(=O)c1[nH]c2c(c1C)C(=O)CC(c1ccco1)C2` (centres undefined): the cytotoxicity was 67.6% (active).

In the case of `CCc1nc(Nc2ccncc2)c2oc3ccccc3c2n1`, the cytotoxicity was 64.2% (active).

On to `Cc1csc(NC(=O)c2nc3nc(C)cc(C)n3n2)n1`, for which the cytotoxicity is -16.1%.

For `N=c1c(S(=O)(=O)c2ccccc2)cc2c(=O)n3ccccc3nc2n1Cc1ccco1`, the cytotoxicity is 4.6%.

Take `CCCOc1ccccc1C1CC(=O)Nc2cc3c(cc21)OCCO3` (centres undefined): the cytotoxicity is 73.4% (active).

In the case of `Cc1nc2sc(C(c3cccc(F)c3)N3CCC(O)CC3)c(O)n2n1` (centres undefined), the cytotoxicity was -0.3%.

Regarding `O=S(=O)(Nc1cccnc1)c1ccc2c(c1)OCCO2`, the cytotoxicity is 1.8%.

In the case of `CC1(C)CC(=O)C2=C(C1)NC(SCC(=O)Nc1ccccc1)=C(C#N)C2c1ccco1` (centres undefined), the cytotoxicity was -6.1%.

In the case of `CC(C)c1nnc(NC(=O)c2c(O)c3cccc4c3n(c2=O)CCC4)s1`, the cytotoxicity was 49.4%.

For `CCC(C)(C)n1nnnc1C(c1cc2ccc(C)cc2[nH]c1=O)N(Cc1cccnc1)Cc1ccco1` (centres undefined), the cytotoxicity is 14.1%.

With `O=C(CN(C1CCCCC1)S(=O)(=O)c1ccc(Cl)cc1)NCc1cccnc1`, the cytotoxicity is -28.1%.

On to `CCCCn1c(=N)n(CC(O)COc2ccccc2)c2ccccc21` (centres undefined), for which the cytotoxicity was 13.3%.

For the compound `COCc1cc(=O)[nH]c(Nc2nc3ccccc3o2)n1`, the cytotoxicity was 28.8%.

In the case of `Cc1cc(C)c2c(CN3CCN(C)CC3)cc(=O)oc2c1`, the cytotoxicity is 9.6%.

Turning to `COC(=O)C1=C(C)n2nnnc2NC1c1ccc(Cl)cc1` (centres undefined), the cytotoxicity is 69.3% (active).

For `CCc1cc2c(N3CCN(c4nnc(CC)s4)CC3)ncnc2s1`, the cytotoxicity is 19.4%.

Consider `O=C(Nc1ccccc1)c1ccc(S(=O)(=O)NCc2ccco2)cc1`, for which the cytotoxicity was -6.4%.

Regarding `CCOC(=O)c1ccc(-n2c(N)c(C(=O)NCc3ccco3)sc2=S)cc1`, the cytotoxicity was 10.8%.

As for `CN1CCc2ccccc2C1C1CCNCC1` (centres undefined), the cytotoxicity was 1.4%.

Consider `COc1nc(Nc2cccc(C(F)(F)F)c2)nc(OC)n1`, for which the cytotoxicity was 4.6%.

On to `CC1(C)CC(=O)C2=C(C1)OC(=O)C2(NC(=O)c1cccs1)C(F)(F)F` (centres undefined), for which the cytotoxicity is -9.1%.

For `O=C(c1ccc2ccccc2c1)N1CCN(c2ccc(O)cc2)CC1`, the cytotoxicity is 65.9% (active).

As for `c1coc(-c2nnc(SCc3cn4ccccc4n3)o2)c1`, the cytotoxicity was -5.9%.

On to `COc1ccc(N2CCN(c3ncnc4c3cnn4-c3ccc(C)cc3C)CC2)cc1`, for which the cytotoxicity is -12.5%.

As for `O=C1c2ccncc2C(=O)N1C1CCCCC1`, the cytotoxicity was 2.8%.

For `COC(=O)c1cn(CC(=O)N2CCCCCC2)c2ccccc12`, the cytotoxicity was 3.6%.

For the compound `CCCN(CCC)S(=O)(=O)c1ccc(C(=O)Nc2nnc(-c3cccc(OC)c3)o2)cc1`, the cytotoxicity was 62.9% (active).

Consider `O=C(c1c(Cl)nc2sccn12)N1CCN(c2cccc(Cl)c2)CC1`, for which the cytotoxicity is 64.5% (active).

Turning to `COc1ccc(OC)c(NC(=O)CN2CCC(C(=O)c3ccc(C)cc3)CC2)c1`, the cytotoxicity was 4.8%.

Turning to `COc1ccc(C2CC(c3c(O)cc(C)oc3=O)=NCCS2)c(OC)c1` (centres undefined), the cytotoxicity is 69.2% (active).

On to `COc1cc(C(=O)Nc2nc3ccccc3[nH]2)cc(OC)c1OC`, for which the cytotoxicity was -19.5%.

For `CCOc1ccccc1NC(=O)NC1CCN(CC(=O)Nc2ccc3c(c2)OCCO3)CC1`, the cytotoxicity is -18.3%.

In the case of `CC1CCCCN1S(=O)(=O)c1ccc(S(=O)(=O)N2CCN(c3ccc(F)cc3)CC2)cc1` (centres undefined), the cytotoxicity is -7.9%.

With `CCCCn1c(NC(=O)c2ccc(F)cc2)c(C#N)c2nc3ccccc3nc21`, the cytotoxicity is 87.7% (active).

`COc1ccccc1Oc1cc(C#N)c(C#N)cc1-n1nnc2ccccc21`: the cytotoxicity was -24.3%.

Consider `O=C(NC1CCCc2ccccc21)C1CCC(CNc2c(N3CCOCC3)c(=O)c2=O)CC1` (centres undefined), for which the cytotoxicity is -5%.

With `Cc1cccc2sc(NC(=O)CNS(=O)(=O)c3ccc(Br)s3)nc12`, the cytotoxicity is -11.6%.
